Results as given in PubChem BioAssay (NCI).
This is part of a sample that, as a whole, favours compounds with a hit. Of some 83,000 tested, about 20% had one in any assay.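 In brief: 96-well plates, 48 h treatment, single concentration, percent growth endpoint.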 Unmarked numbers belong to inactive results. Active and inactive are the calls of the source. How the source made its calls: active means growth percent below 10; inactive means the rest.

How the values were obtained:
Assay in all cases: NCI-60 one-dose screen, 48 h (100 = growth as untreated, 0 = no growth, -100 = all killed)
Conditions in all cases: 10 µM unless noted
SK-MEL-2 melanoma = test system: SK-MEL-2 melanoma
EKVX NSCLC = test system: EKVX NSCLC
SN12C renal = test system: SN12C renal
TK-10 renal = test system: TK-10 renal
ACHN renal = test system: ACHN renal
CAKI-1 renal = test system: CAKI-1 renal
A498 renal = test system: A498 renal
MOLT-4 leukemia = test system: MOLT-4 leukemia
OVCAR-8 ovarian = test system: OVCAR-8 ovarian
OVCAR-5 ovarian = test system: OVCAR-5 ovarian
OVCAR-4 ovarian = test system: OVCAR-4 ovarian
SK-OV-3 ovarian = test system: SK-OV-3 ovarian
IGROV1 ovarian = test system: IGROV1 ovarian
OVCAR-3 ovarian = test system: OVCAR-3 ovarian
NCI/ADR-RES ovarian = test system: NCI/ADR-RES ovarian
RPMI-8226 leukemia = test system: RPMI-8226 leukemia
HS 578T breast = test system: HS 578T breast
CCRF-CEM leukemia = test system: CCRF-CEM leukemia
SR leukemia = test system: SR leukemia

SMILES	growth (SK-MEL-2 melanoma)	growth (EKVX NSCLC)	growth (SN12C renal)	growth (TK-10 renal)	growth (ACHN renal)	growth (CAKI-1 renal)	growth (A498 renal)	growth (MOLT-4 leukemia)	growth (OVCAR-8 ovarian)	growth (OVCAR-5 ovarian)	growth (OVCAR-4 ovarian)	growth (SK-OV-3 ovarian)	growth (IGROV1 ovarian)	growth (OVCAR-3 ovarian)	growth (NCI/ADR-RES ovarian)	growth (RPMI-8226 leukemia)	growth (HS 578T breast)	growth (CCRF-CEM leukemia)	growth (SR leukemia)
COc1cccc(-c2nc(-c3ccc(N)cc3)co2)c1	99.8%	102%	95.2%	109%	106%	94.7%	100%	81.8%	85.8%	115%	109%	118%	-0.817% (active)	82%	92.8%				
C(#Cc1ccccc1C#Cc1ccccn1)c1ccc(OCCCCCCOc2ccc(C#Cc3ccccc3C#Cc3ccccn3)cc2)cc1	64.2%	42.5%	67.8%	76.2%	44.2%	57.9%	57.5%	21.6%	47.6%	85.4%	46.5%	80.9%	-48.8% (active)	35.5%	40%	5% (active)	72.7%		
COc1cc(/C=C/C(=O)CC(=O)/C=C/c2ccc(OC(=O)CCNC34CC5CC(CC(C5)C3)C4)c(OC)c2)ccc1OC(=O)CCNC12CC3CC(CC(C3)C1)C2	11.7%	21.6%	23.8%	70%	79.2%	49.1%	83.4%	-25.1% (active)	14.7%	51.8%	65.3%	63.8%	6.65% (active)		78.4%	-30.4% (active)	19.3%	-23.5% (active)	
CCOC(=O)CCN(c1c(Cl)ssc1=O)C(C)C	96.4%	107%	114%	129%	118%	124%	106%	-14.5% (active)	97.2%	87.2%	106%	116%	-5.46% (active)	128%	105%	105%	103%	-34.9% (active)	134%
Cc1ccc2nc3c(n2c1)C(=O)C(=O)c1ccccc1-3	-55.6% (active)	-89.6% (active)	-71.7% (active)	-62.4% (active)	-77.1% (active)	-83% (active)	-96.4% (active)	-70.8% (active)	-68.1% (active)	-74% (active)	-98.4% (active)	-90.9% (active)	-49.1% (active)	-82.5% (active)	-3.7% (active)	-51.9% (active)	-15.6% (active)	-12.8% (active)	-44.5% (active)
COc1cc(/C=C/C(=O)C(C(=O)/C=C/c2ccc(OC(=O)CCNc3nnc(C)s3)c(OC)c2)C(=O)CCNc2nnc(C)s2)ccc1OC(=O)CCNc1nnc(C)s1	13.2%	21.9%	-33.9% (active)	29.4%	-21.4% (active)	-3.62% (active)	49.7%		7.54% (active)	37.1%	35.9%	45.4%	-37.6% (active)	2.15% (active)	31.8%	-75.2% (active)	18.2%		
N#Cc1ccccc1C#Cc1ccccc1C#Cc1ccc(OCCCCCCOc2ccc(C#Cc3ccccc3C#Cc3ccccc3C#N)cc2)cc1	98.3%	111%	104%	147%	109%	116%	113%	103%	98.7%	96%	107%	111%	-19% (active)	126%	104%	108%	110%	3.16% (active)	113%
CCOc1cc(/C=C/C(=O)CC(=O)/C=C/c2ccc(OC(=O)CNCCN(CC)CC)c(OCC)c2)ccc1OC(=O)CNCCN(CC)CC	4.43% (active)	-38.1% (active)	-9.33% (active)	7.64% (active)	-88.4% (active)	-30.9% (active)	-26.8% (active)	-23.4% (active)	4.23% (active)	-34.5% (active)	18.1%	32.6%	-67.7% (active)	0.276% (active)	16.3%		1.48% (active)	4.21% (active)	-42.1% (active)
Cc1ccc(N/N=C(/C(=O)c2ccc(Cl)cc2)c2nc(C)cc(=O)[nH]2)cc1	95.3%	91.5%	100%	136%	99.1%	113%	108%	98.6%	101%	122%	116%	116%	7.59% (active)		103%	85.1%	99.9%	-15.1% (active)	84.4%
Cc1ccc2nc(-c3ccc(N(C)C)c(Br)c3)cn2c1	94.3%	79.5%	94.8%	146%	95.6%	126%	118%	28.6%	93.8%	92.6%	115%	94.4%	-8.76% (active)	103%	78.2%	71%	83.2%		
C=C1CCC2C(C)(COC(=O)CC)C(OC(=O)CC)CCC2(C)C1C/C=C1/C(=O)OCC1OC(=O)CC (configuration not stated)	19.1%	85.1%	0.261% (active)	1.32% (active)	-90.7% (active)	19.2%	81.4%	-11% (active)	-13.9% (active)	-1.17% (active)	18.7%	103%	-0.405% (active)	-86.1% (active)	-22.9% (active)			-25.5% (active)	-23% (active)
CN(C)c1ccc(-c2nc3ncc(Br)cc3o2)cc1	92.1%	78.4%	98.2%	140%	99.9%	109%	79.8%	81%	99.6%	100%	113%	94.8%	17%	112%	88.4%	74%		77.1%	94.4%
CC(C)N(Cc1ccccc1)c1c(Cl)ssc1=O	93.7%	100%	99.7%	124%	102%	113%	109%	121%	86.7%	107%	104%	93.7%	-9.19% (active)	92.5%	107%	115%	109%		
[N-]=[N+]=NCc1cccc(/C(O)=C/C(=O)C(=O)O)c1	72.8%	120%	90.4%	107%	107%	131%	108%	-100% (active)	79.4%	63.5%	94.9%	107%		126%	78.6%	90.7%		75.2%	
O=C(COc1cccc(/C=C2\Oc3ccc4ccccc4c3C2=O)c1)c1ccc(Cl)cc1	57.5%	92.8%	91.2%	115%	96.8%	83%	132%	74%	80%	108%	85.3%	95.6%			100%	67.9%	92.8%	25.3%	51.6%
Cc1cc(C(=O)Nc2ccc3cc(CN4CCOCC4)ccc3n2)c(C)n1-c1ccccc1	16.6%	44.9%	73%	70.4%	50.5%	49.7%	79.8%	-17.4% (active)	4.27% (active)	83.1%	6.66% (active)	81.1%	66.4%	26.7%	-5.82% (active)		82.3%	8.79% (active)	
